# Active and inactive are the calls of the source. The call rests on the fitted dose curve.
# Test: NSCLC 2 Cell Viability Secondary Assay for qHTS Assay for Epigenetic Modulators
# Settings: NSCLC 2 viability, MTS absorbance, 4 days
# Source text: NIH Molecular Libraries Screening Centers Network [MLSCN] NIH Chemical Genomics Center [NCGC] MLSCN Grant: 1 X01 MH079860-01 Assay Provider: Elisabeth D. Martinez, University of Texas SW Medical Center NCGC Assay Overview: This secondary assay characterizes selected actives identified in the qHTS of the Locus Derepression (LDR) assay (PubChem AID 597). The LDR assay detects the derepression of a GFP reporter that is stably integrated in a region of the genome of murine c127i mammary cells that is presumably silenced. Compounds that cause derepression of the locus to express GFP are identified by enumerating GFP positive cells using a laser-scanning microplate cytometer. […] NSCLC 2 cell viability was measured using Cell Titer 96 AQueous One (Promega), an assay which detects the ability of metabolically active cells to reduce a tetrazolium salt substrate (MTS), into a soluble formazan product that can be measured by colorimetry.
# NCGC Assay Protocol Summary NSCLC 2 cells were plated in 96-well flat bottom tissue culture dishes (Corning) and grown overnight at 37 C and 5% CO2, then treated with compounds, incubated 4 days, and assayed for viability using the Cell Titer 96 AQueous One kit (Promega) according to the manufacturer's protocol. Absorbance at 490 nm and 650 nm (reference) was measured by a Spectra Max (Molecular Devices). […]
compound,measurement,value
CN1CSC(=S)N(C)C1,outcome,inactive

# Reference: PubChem BioAssay AID1037 (National Center for Advancing Translational Sciences (NCATS), 2008)
